Holding throughout (test): NCI-60 one-dose screen, 48 h (100 = growth as untreated, 0 = no growth, -100 = all killed)
Holding throughout (settings): 10 µM unless noted

The subject of test [1] is SR leukemia.
For test [2], the system named is RPMI-8226 leukemia.
The test system of test [3] is OVCAR-8 ovarian.
The test system of test [4] is OVCAR-5 ovarian.
Test [5] relates to OVCAR-4 ovarian.
The test system of test [6] is SK-OV-3 ovarian.
Test [7] concerns IGROV1 ovarian.
In test [8] the test system is OVCAR-3 ovarian.
Test [9] concerns HS 578T breast.
Test [10] deals with NCI/ADR-RES ovarian.
The subject of test [11] is T-47D breast.
Test [12] deals with BT-549 breast.
Test [13] deals with MDA-MB-435 melanoma.
Test [14] has as its system SW-620 colon.
The subject of test [15] is MCF7 breast.
Test [16] relates to HCT-116 colon.
Test [17] deals with HCC-2998 colon.
The test system of test [18] is KM12 colon.

The panel holds about 83,000 compounds, 20% with a hit somewhere; the sample as a whole holds those more often.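 For each line, cells grew in 96-well plates with the test compound present at a single concentration for 48 hours.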 Unmarked numbers belong to inactive results. Activity calls are given as the source filed them. The calls were made as follows: active = growth percent below 10; inactive = the rest.

On to `COc1cc2c3c(n(CCCCNCCCn4c5c(c6cc(OC)c(OC)cc6c4=O)C(=O)c4cc6c(cc4-5)OCO6)c(=O)c2cc1OC)-c1cc2c(cc1C3=O)OCO2`, for which the growth in test [1] is 66.6%; in [2], 105%; in test [3], 101%; in test [4], 98.6%; in test [5], 102%; in [6], 96.3%. Also, the growth in [7] is 95%; in test [8] it was 98.7%; in [9], 104%; in test [10], 98.6%; in [11], 88.7%; in test [12], 106%. The growth in [13] is 105%; in test [14], 95.2%; in test [15] it was 93.6%; in test [16], 93.9%; in test [17], 105%; in [18], 93.8%.
Turning to `CSCCC(NC(=O)c1ccccc1)C(=O)N/N=C1\S/C(=C/c2ccc(Cl)cc2)C(=O)N1C` (centres undefined), the growth in test [1] is 38.2%; in test [2], 49.9%; in test [3] it was 71.1%; in test [4], 94.5%; in test [5], 88.8%; in [6] it was 84.5%. Also, the growth is 95.7% in test [7]; 108% in [8]; 80.5% in [9]; 96.7% in [10]; 82.9% in [11]; 87.3% in [12]. Besides, the growth was 86.2% in test [13]; 93.5% in test [14]; 83.9% in [15]; 55.2% in test [16]; 96.7% in [17]; 88.9% in test [18].
With `CC(O)c1ncc(/C=C2\SC(=S)N(Cc3ccccc3)C2=O)s1` (centres undefined), the growth in [1] was 82.4%; in test [2] it was 52.3%; in test [3] it was 102%; in [4], 98.6%; in [5], 85.1%; in [6], 96.6%. Besides, the growth in test [7] is 100%; in test [8] it was 97.2%; in test [9] it was 109%; in test [10], 99.5%; in [11] it was 42.4%; in test [12] it was 92.9%. Also, the growth was 80.5% in [13]; 90.3% in test [14]; 80.3% in [15]; 96% in test [16]; 120% in test [17]; 81% in test [18].
On to `CC(C)(C)C(=O)/C=C/c1ccc([N+](=O)[O-])cc1`, for which the growth in test [1] is 8.57% (active); in test [2], 23.5%; in test [3], 76.8%; in test [4], 108%; in [5], 91.5%; in test [6] it was 98.7%. The growth in test [7] was 96%; in [8], 84.9%; in test [9] it was 90.2%; in [10], 60.2%; in [11] it was 65.8%; in [12], 78.5%. The growth was 47.1% in test [13]; 20% in test [14]; 8.67% (active) in [15]; 42.2% in test [16]; 119% in [17]; 31.9% in test [18].
For `NC(=O)c1c(NC(=O)c2ccc(Cl)cc2)sc2c1CCC(=O)C2`, the growth in test [1] is 13.3%; in [2], -14.3% (active); in [3] it was 61.3%; in test [4] it was 86.5%; in [5] it was 9.18% (active); in test [6], 93%. Also, the growth in test [7] is 52.6%; in test [8] it was 32.6%; in [9] it was 64%; in [10], 87.8%; in test [11], 35.9%; in test [12], 25.1%. For the same compound, the growth in test [13] is 94.5%; in test [14], 12.7%; in test [15], 57.8%; in test [16], 8.72% (active); in test [17], 104%; in test [18], 42.1%.
With `CC(C)c1ccc(C(=O)Nc2sc3cc(O)ccc3c2C#N)cc1`, the growth is 0.658% (active) in test [1]; 21.2% in [2]; 51.2% in test [3]; 87.8% in [4]; 58% in [5]; 50.2% in test [6]. Moreover, the growth was 31.1% in test [7]; 16.4% in test [8]; 26.6% in [9]; 11.2% in [10]; 36.4% in test [11]; 20.8% in test [12]. The growth is -42.9% (active) in test [13]; 28.7% in test [14]; 13.8% in test [15]; 15% in [16]; 60.3% in test [17]; 21% in test [18].
`COc1ccc(C2=Nc3c(N)ncnc3NC(c3cccc(Nc4ccnc5cc(C(F)(F)F)ccc45)c3)C2)cc1` (centres undefined): the growth was 5.09% (active) in [1]; 11.8% in test [2]; 67.9% in test [3]; 92.3% in [4]; 67.2% in test [5]; 69.3% in [6]. The growth in [7] was 66.4%; in test [8] it was 78.2%; in test [9], 55.3%; in [10], 65.3%; in test [11], 62%; in test [12], 80.7%. In addition, the growth is 19.1% in test [13]; 62.3% in test [14]; 30.1% in [15]; 40% in [16]; 72.1% in test [17]; 47.1% in [18].
Consider `N=C(N)c1ccc(-c2ccc(-c3ccc(Cl)cc3)o2)o1`, for which the growth was -28.8% (active) in test [1]; -6.54% (active) in test [2]; -55.4% (active) in [3]; 3.3% (active) in [4]; 46.2% in test [5]; 81.2% in [6]. The growth in test [7] was 37.7%; in test [8], -86.1% (active); in test [9], 78.6%; in test [10] it was -50.6% (active); in test [11] it was 26.5%; in test [12], 93.1%. The growth in test [13] was -89.1% (active); in test [14], -69.7% (active); in test [15], -70.9% (active); in [16] it was -76.1% (active); in [17], -81.1% (active); in test [18], -84.9% (active).

Source of the values: PubChem BioAssay (NCI).
